# Source: PubChem
# AID504770: growth inhibitors of E. coli YBA685 in a screen for V. cholerae RctB (chromosome II replication) inhibitors. E. coli YBA685 rctB-dependent plasmid, OD600 growth, 3 h; hits give low values. z-score (test concentration not listed). 0.27% of 130,000 active; in the data active = z-score below about -2, passing the limit was not always enough
# PV pol inh: inhibitors of poliovirus RNA polymerase binding and polymerization. AID 588519. 0.66% of 150,000 active. % elongation, % (compound at 16.7 µg/mL). poliovirus polymerase elongation, fluorescence polarization; hits give low values; in the data active = % elongation below about 90%
# Target sequence (P03300 1749-2209 limits assumed): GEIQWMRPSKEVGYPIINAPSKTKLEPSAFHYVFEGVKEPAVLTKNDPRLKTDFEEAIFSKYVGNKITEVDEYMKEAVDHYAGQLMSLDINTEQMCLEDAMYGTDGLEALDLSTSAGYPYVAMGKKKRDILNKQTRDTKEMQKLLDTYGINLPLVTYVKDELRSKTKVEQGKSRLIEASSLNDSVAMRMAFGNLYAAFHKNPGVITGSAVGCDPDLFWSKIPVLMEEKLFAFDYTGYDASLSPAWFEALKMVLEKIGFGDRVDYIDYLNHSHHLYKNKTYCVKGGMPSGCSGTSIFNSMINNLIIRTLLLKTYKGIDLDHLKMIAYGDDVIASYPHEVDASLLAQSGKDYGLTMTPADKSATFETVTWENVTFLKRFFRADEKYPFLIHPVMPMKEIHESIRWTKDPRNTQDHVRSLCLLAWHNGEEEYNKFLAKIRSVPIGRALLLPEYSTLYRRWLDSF
# MenB inh: inhibitors of Mycobacterium tuberculosis MenB enzyme; P9WNP5; 0.43% of 100,000 active; inhibition, % (concentration not given with the values); MenB enzyme assay, absorbance read-out; in the data active = inhibition above about 21%, passing the limit was not always enough
# MbtI inh: blocks the Mycobacterium tuberculosis siderophore enzyme MbtI | purified MbtI enzyme, fluorescence intensity read-out | P9WFX0 | inhibition, % (test concentration not listed) | AID 493033 | 0.89% of 100,000 active; in the data active = inhibition mostly above about 56%, no sharp cut-off; inactive = mostly below about 77%
# Numbers stand for hits; - = inactive; . = no result shown; ! = not active in a repeat. This is a sample that favours compounds with a hit; in the whole collection about 1.4% have one here.
SMILES,AID504770,PV pol inh,MenB inh,MbtI inh
c1ccc(-c2nc3sc(-c4ccccc4)nc3s2)cc1,-,-,-,-
COc1ccccc1-c1cc(C(=O)Nc2sc3c(c2C#N)CCCC3)no1,.,82.0,.,.
O=C(CNc1ccc(Cl)cc1)N1CCN(c2ccccc2)CC1,-,-,-,-
Cn1sc(=O)c2ccc(S(=O)(=O)NCCc3ccncc3)cc21,-2.5,.,.,.
O=c1[nH]nc(-c2ccccc2)o1,-,-,-,-
COc1cc(NCCCC(C)N)c2ncccc2c1 (stereo not drawn),-,35.0,-,-
Cc1nc2sccn2c1-c1csc(Nc2cccc(Cl)c2C)n1,-,-,-,70
c1cc2c(cc1CNc1ccc(N3CCCC3)cc1)OCO2,-,-,-,-
Cc1cc(C(=O)NN2C3CSC2CS3)no1,-,-,75,-
O=C(Nc1ccccc1)C(=S)NCc1ccco1,-,-,-,-
N#C/C(=C(/O)CSc1nc2ccccc2o1)c1nc2ccccc2[nH]1,-,-,-,-
Cc1c(C(=O)N2CCCC2)oc2c1-c1nn(CC(=O)NCCCOC(C)C)cc1CC2,.,47,.,.
O=C(O)CCC(=O)Nc1cccc2ccccc12,-,.,.,.
O=C(O)c1cc(-c2ccccc2)nc2ccccc12,-,-,-,.
COC(=O)c1c(NC(=O)C(F)(F)F)sc2c1CCCC2,-,88.0,-,.
CCOc1ccc(C2=C(C(C)=O)Sc3nnc(C)n3N2C(C)=O)cc1,.,79,.,.
O=S(=O)(CCc1ccccc1)c1ccccc1,-,-,26.2,-
COc1cc(C(=O)Oc2ccc(Cl)c3cccnc23)cc(OC)c1OC,-,-,-,.
O=C(CSc1ccccc1Cl)c1ccco1,-,-,.,-
CCN(CC)CCNC(=O)c1ccc2c(c1)sc1nc(-c3ccc(F)cc3)cn12,.,89,.,.
O=C(Nc1c2c(nn1-c1ccccc1)CS(=O)C2)c1ccccc1 (stereo not drawn),-,-,-,-
O=C(COC(=O)CSc1n[nH]c(-c2ccccc2)n1)NC1CCCCC1,-,84,-,.
CC(C(=O)NC(C)(C)C)n1c(C(F)(F)F)nc2ccccc21 (stereo not drawn),-,.,.,.
N#CSCC(=O)N1c2ccccc2CCc2ccccc21,-,-,33,-
N#CSC1CC(=O)N(c2ccc(F)cc2)C1=O (stereo not drawn),-,-,-,99
SMILES,AID504770,PV pol inh,MenB inh,MbtI inh
CC(C)(C)c1ccc(-c2nnc(-c3ccc(N4CCOCC4)cc3)o2)cc1,-,-,35,-
CC(C)C(NC(=O)c1ccc(F)cc1)C(=O)O (stereo not drawn),-,.,.,.
CC(C)Oc1ccc(CNC(=O)c2cnc3sc(N4CCCC4)nn3c2=O)cc1,.,15.0,.,.
O=C(CC1CCCCC1)NCC1CCCO1 (stereo not drawn),-,-,31,-
O=C(Nc1nccs1)C1CCN(S(=O)(=O)c2cccnc2)CC1,-,.,.,.
Cc1ccc(-c2csc(-c3nnn(-c4cccc(Cl)c4)c3N)n2)cc1,-,-,-,-
CCc1cccc(NC(=O)c2ccc(CN3C(=O)C(C)=C(c4ccc(OC)cc4)S3(=O)=O)cc2)c1,.,8.0,.,.
C=CCN(CC=C)C(=O)Nc1c(C)cc(C)c2c1CC(C)(C)C2=O,-,.,.,.
CCOC(=O)c1c(NC(=O)c2cc(-c3ccc(OC)c(OC)c3)on2)sc(C)c1C,.,-,.,.
N#Cc1ccc(OC(C(F)(F)F)C(F)(F)F)cc1C#N,-,-,-,-
N=C1SCC(=O)N1c1nccs1,-4.6,-,-,.
CCCCC1(O)CCN(Cc2ccccc2)CC1,-,.,.,.
CC12COC3(C(=O)N4CCCCC4)CC1CCC32C (stereo not drawn),-,-,.,-
CN(CCC#N)CC1Cc2ccccc2O1 (stereo not drawn),-,-,44.5,-
Cc1cc(C(=O)NC2CCCCCC2)no1,-,-,-,-
CCn1cc(C(=O)O)c(=O)c2cnc(N3CCNCC3)nc21,-3.15,-,-,-
Cc1cc(C(=S)NC(=O)c2ccccc2)c(C)n1C,-,-,-,65.3
FC(F)(F)c1cccc(Nc2ncn[nH]2)c1,-,.,.,.
COC(=O)c1c(O)cc(=O)[nH]c1N,-,-,-,-
Cc1nn(CCCC(=O)NC2CCCc3ccccc32)c(=O)c2cc3sccc3n12 (stereo not drawn),-,-,-,-
Cc1c(Cl)cccc1N1C(=O)CC(Sc2nnnn2-c2ccccc2)C1=O (stereo not drawn),-,-,-,98
CCO/C(C)=N\Oc1cc(=O)oc2ccccc12,-,-,-,-
CC(C)CNC(=O)c1cccc(S(=O)(=O)N2CCCCC2)c1,-4.8,-,.,-
O=c1c[n+]([O-])c2ccccc2n1OCc1ccccn1,-,-,-,-
Cc1ccc(C(=O)CSc2ncn[nH]2)c(C)c1,-,-,-,70
SMILES,AID504770,PV pol inh,MenB inh,MbtI inh
CCOc1ccc(N2C(=O)CC(Sc3nccc(C)n3)C2=O)cc1 (stereo not drawn),-,-,-,-
CC(C)(CNc1nsc2ccccc12)N1CCOCC1,-,89,-,-
CCC(=O)C1=C(c2ccccc2)N(C(=O)CC)n2cnnc2S1,-,-,-,-
Cc1cc(OC(=O)/C=C/c2ccc(F)cc2)cc(=O)o1,-,84,-,-
COc1ccc(NC(=O)CC2Sc3ncnn3C2=O)cc1 (stereo not drawn),-,.,.,100
CCn1cc(C(=O)O)c(=O)c2cnc(N3CCN(C(=S)NCc4ccccc4)CC3)nc21,-3.35,-,-,-
O=C(OCC(=O)N1CCc2ccccc2C1)c1ccccc1,-,84,-,-
O=C(Oc1ccccc1C(=S)N1CCOCC1)c1ccccc1,-,-,-,-
C/C(=N/NC(=O)c1c(N)no[n+]1[O-])c1cccs1,-,-,-,-
NC(=NCCCCCCN=C(N)/N=C(\N)Nc1ccc(Cl)cc1)/N=C(\N)Nc1ccc(Cl)cc1,-5,-,-,-
O=C(O)C(=O)/C=C(\O)c1ccccc1,-,.,.,.
N[C@@H]1C[C@H]1c1ccccc1,.,-,36,-
S=C(c1ccc(-c2ccccc2)o1)N1CCN(c2ccccc2)CC1,-,68,-,92
Cc1ccc(C)c(OCCSc2ncccn2)c1,-,-,-,-
O=C(Cc1ccccc1)Nc1sc2c(c1C(=O)Nc1ccccc1)CCCCC2,.,-,.,.
Cc1nnc(NCc2ccco2)s1,-,-,-,-
Nc1ccc(S(=O)(=O)CCSS(=O)(=O)c2ccc(N)cc2)cc1,-,63,-,99
CCOC(=O)C1CCCN(C(=O)CSc2ccc(NC(C)=O)cc2)C1 (stereo not drawn),-,-,-,66.6
Cn1c(=O)c2cn(-c3ccccc3)cc2n(C)c1=O,-,.,.,.
CSC(N)=Nc1ccc(Cl)cc1,-2.5!,.,.,.
CCN(CC)c1ccc(C=C2C(=O)OC(c3ccccc3)OC2=O)cc1 (stereo not drawn),-,-,-,.
COc1ccc(OC)c(CNC(=O)c2cc3c(-c4ccc(OC)c(OC)c4)nn(C)c3s2)c1,.,-,.,.
